Assay results reported in PubChem BioAssay (Tox21).
Where “and” joins values, the source holds several entries; their conditions need not be identical. Identical values can stand only once. Results filed as inconclusive are left out. A call without a number means that no potency is given here. More than one record can exist for a structure, and the calls need not agree. Calls of active or inactive are those of the source. Calls follow the shape of the dose curve; as a rule, active = well fitted curve in the direction sought with a large enough effect in the repeat runs; inconclusive = weak or mixed curves; inactive = no such curve, though single readings can be large; an effect the other way counts as inactive or inconclusive.

Key:
[1] = Caspase-3/7 induction in CHO-K1 cells by small molecules, qHTS cell viability counter screen (AID 1346979); also: nearly all actives have a fitted effect of over 35% in size; also: potency is read from the fitted curve at half-maximal effect
How it was run: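 Cells (CHO-K1, wild type) are plated at 1,500 per well and incubated 5hr. Test compounds in DMSO are then pinned in, followed by 16hr at 37C and 5% CO2. Viability is read by CellTiter-Fluor fluorescence after 1hr.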

[2] = Caspase-3/7 induction in CHO-K1 cells by small molecules, qHTS assay (AID 1346980); also: nearly all actives have a fitted effect of over 15% in size; also: potency is read from the fitted curve at half-maximal effect
How it was run: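 Wild-type cells were seeded at 1,500 per well and settled 5 hr at 37 C, 5% CO2, then exposed to DMSO-dissolved compounds for 17 hr. Caspase-Glo 3/7 reagent was added, and luminescence was read after 30min at room temperature.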

[3] = Caspase-3/7 induction in HepG2 cells by small molecules, qHTS cell viability counter screen (AID 1346981); also: nearly all actives have a fitted effect of over 30% in size; also: potency is read from the fitted curve at half-maximal effect
How it was run: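 HepG2, WT, 2,000 cells/well; 5 hr pre-incubation 37 C/5% CO2; compound pin-transferred from DMSO; 16 hr exposure; CellTiter-Fluor, 1 hr; fluorescence read.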

[4] = target: Nuclear receptor subfamily 1 group I member 2 (Homo sapiens) (UniProt O75469); test: Human pregnane X receptor (PXR) small molecule agonists, qHTS assay (AID 1346982); also: nearly all actives have a fitted effect of over 35% in size; also: potency is read from the fitted curve at half-maximal effect
How it was run: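 Luciferase signal from ONE-Glo (30 min, room temperature) measured activation of hPXR-driven CYP3A4 reporter expression in PXR-Luc HepG2 cells treated with compounds for 24 hr at 37 C.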

[5] = target: Nuclear receptor subfamily 1 group I member 2 (Rattus norvegicus) (UniProt Q9R1A7); test: Rat pregnane X receptor (rPXR) activation by small molecules, qHTS assay (AID 1346983); conditions: rPXR luciferase reporter cells, One-Glo luminescence, 24 h; stronger effect = higher value; also: nearly all actives have a fitted effect of over 20% in size
How it was run: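 Cell-based rPXR luciferase reporter assay, 2,000 cells per well, rested 5hr at 37 C before compound addition in DMSO, then 24 hr at 37 C. One-Glo reagent was added and luminescence read after 30 min at room temperature.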

[6] = target: Nuclear receptor subfamily 1 group I member 2 (Homo sapiens) (UniProt O75469); test: Human pregnane X receptor (PXR) activation by small molecules, qHTS assay (AID 1346985); also: nearly all actives have a fitted effect of over 40% in size; also: potency is read from the fitted curve at half-maximal effect
How it was run: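 DPX-2 cells (HepG2 co-transfected with a PXR response element and a CYP3A4-promoter luciferase construct) were seeded at 2,000 per well, rested 5 hr at 37C, then exposed to DMSO-dissolved compounds for 24 hr. Activation was read as luciferase luminescence.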

[7] = target: Cytochrome P450 2C9 (Homo sapiens) (UniProt P11712); test: Cytochrome P450 Family 2 Subfamily C Member 9 (CYP2C9) small molecule antagonists: luciferase reporter qHTS assay (AID 1671198); also: nearly all actives have a fitted effect of over 50% in size; also: potency is read from the fitted curve at half-maximal effect
How it was run: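 CYP2C9 activity was measured with a P450-Glo proluciferin substrate. Enzyme–substrate mix was held with compound for 10 min at room temperature, then NADPH regeneration solution was added for 1 h at 37C. Luciferin product was read as luminescence.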

[8] = target: Cytochrome P450 1A2 (Homo sapiens) (UniProt P05177); test: Cytochrome P450 Family 1 Subfamily A Member 2 (CYP1A2) small molecule antagonists: luciferase reporter qHTS assay (AID 1671199); also: nearly all actives have a fitted effect of over 50% in size; also: potency is read from the fitted curve at half-maximal effect
How it was run: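 P450-Glo CYP1A2, 1536-well qHTS: enzyme/proluciferin substrate + cpd (DMSO), 10 min RT; NADPH regen, 1 h RT; detection reagent, 20 min; luminescence, RLU.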

[9] = target: Voltage-gated inwardly rectifying potassium channel KCNH2 (Homo sapiens) (UniProt Q12809); test: Human Ether-a-go-go-Related Gene (hERG) channel small molecule antagonists: fluorescence cell-based qHTS assay (AID 1671200); also: nearly all actives have a fitted effect of over 50% in size; also: potency is read from the fitted curve at half-maximal effect
How it was run: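 Channel function was assessed by thallium flux. Cells seeded the previous day and kept at 37 C took up FluxOR II dye over 1 h in the dark at room temperature, then sat another 10 min before stimulation.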

[10] = target: Cytochrome P450 3A4 (Homo sapiens) (UniProt P08684); test: Cytochrome P450 Family 3 Subfamily A Member 4 (CYP3A4) small molecule antagonists: luciferase reporter qHTS assay (AID 1671201); also: nearly all actives have a fitted effect of over 50% in size; also: potency is read from the fitted curve at half-maximal effect
How it was run: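 Compounds in DMSO were pin-transferred onto CYP3A4 enzyme-substrate mix and held 10 min at room temperature. NADPH regenerating solution started the reaction for 1 h; luciferin detection reagent stopped it, and luminescence was read after 20 min.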

[11] = target: Nuclear receptor subfamily 1 group I member 2 (Homo sapiens) (UniProt O75469); test: CYP3A4 induction through human pregnane X receptor (PXR) by small molecules, qHTS assay (AID 1346984); also: nearly all actives have a fitted effect of over 40% in size; also: potency is read from the fitted curve at half-maximal effect
How it was run: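 Luminescence readout: luciferase signal after One-Glo (30 min, room temperature), following 3 h at 37C with 3uM final Luciferin-IPA P450 substrate. Cells were DPX-2 (HepG2, PXR/CYP3A4-luc co-transfected) dosed for 24 h.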

[12] = target: Cytochrome P450 2D6 (Homo sapiens) (UniProt P10635); test: Cytochrome P450 Family 2 Subfamily D Member 6 (CYP2D6) small molecule antagonists: luciferase reporter qHTS assay (AID 1671196); also: nearly all actives have a fitted effect of over 50% in size; also: potency is read from the fitted curve at half-maximal effect
How it was run: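 Read-out is luminescence from luciferin formed by CYP2D6 turnover of a proluciferin substrate, recorded as relative luminescence units. Reactions ran 1 h at room temperature after NADPH regeneration solution was added.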

[13] = target: Cytochrome P450 2C19 (Homo sapiens) (UniProt P33261); test: Cytochrome P450 Family 2 Subfamily C Member 19 (CYP2C19) small molecule antagonists: luciferase reporter qHTS assay (AID 1671197); also: nearly all actives have a fitted effect of over 65% in size; also: potency is read from the fitted curve at half-maximal effect
How it was run: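 P450-Glo CYP2C19 screening system; proluciferin substrate; DMSO compound stocks; 10 min RT preincubation; NADPH regeneration, 1 h at 37C; luciferin detection reagent, 20 min RT; luminescence as RLU.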

Voltage-gated inwardly rectifying potassium channel KCNH2 (Homo sapiens), sequence (Q12809 whole entry, looked up): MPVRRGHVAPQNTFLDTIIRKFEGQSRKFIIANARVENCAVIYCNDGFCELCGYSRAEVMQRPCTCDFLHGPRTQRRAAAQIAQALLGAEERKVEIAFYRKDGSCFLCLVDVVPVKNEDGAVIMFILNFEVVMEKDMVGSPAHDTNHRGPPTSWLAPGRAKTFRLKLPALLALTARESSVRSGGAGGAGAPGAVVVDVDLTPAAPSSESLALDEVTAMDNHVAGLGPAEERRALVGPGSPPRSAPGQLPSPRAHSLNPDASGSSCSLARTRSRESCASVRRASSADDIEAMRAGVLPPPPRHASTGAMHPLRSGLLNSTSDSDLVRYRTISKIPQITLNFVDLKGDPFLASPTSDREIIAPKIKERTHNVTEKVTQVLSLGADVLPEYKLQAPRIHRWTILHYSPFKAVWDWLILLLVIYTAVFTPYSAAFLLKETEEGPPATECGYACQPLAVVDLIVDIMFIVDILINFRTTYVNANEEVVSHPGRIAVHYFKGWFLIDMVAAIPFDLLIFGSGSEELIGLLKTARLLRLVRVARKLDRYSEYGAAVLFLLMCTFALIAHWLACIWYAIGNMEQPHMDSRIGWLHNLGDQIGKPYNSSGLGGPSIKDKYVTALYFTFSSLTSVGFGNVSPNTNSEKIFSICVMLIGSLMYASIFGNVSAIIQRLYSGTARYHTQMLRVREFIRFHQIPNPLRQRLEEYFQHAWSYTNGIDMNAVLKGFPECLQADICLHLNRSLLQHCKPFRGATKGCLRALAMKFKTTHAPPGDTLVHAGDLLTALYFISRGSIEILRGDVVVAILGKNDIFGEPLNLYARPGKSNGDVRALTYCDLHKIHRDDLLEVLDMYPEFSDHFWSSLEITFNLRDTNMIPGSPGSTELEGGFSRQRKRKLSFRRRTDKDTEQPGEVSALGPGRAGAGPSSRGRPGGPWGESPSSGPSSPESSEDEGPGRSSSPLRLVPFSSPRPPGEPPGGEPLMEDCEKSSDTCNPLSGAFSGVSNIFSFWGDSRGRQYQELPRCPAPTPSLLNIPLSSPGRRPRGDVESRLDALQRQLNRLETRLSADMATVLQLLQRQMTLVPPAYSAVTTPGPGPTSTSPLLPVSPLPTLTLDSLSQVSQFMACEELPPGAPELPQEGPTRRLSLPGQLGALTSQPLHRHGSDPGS
Cytochrome P450 2D6 (Homo sapiens), sequence (P10635 whole entry, looked up): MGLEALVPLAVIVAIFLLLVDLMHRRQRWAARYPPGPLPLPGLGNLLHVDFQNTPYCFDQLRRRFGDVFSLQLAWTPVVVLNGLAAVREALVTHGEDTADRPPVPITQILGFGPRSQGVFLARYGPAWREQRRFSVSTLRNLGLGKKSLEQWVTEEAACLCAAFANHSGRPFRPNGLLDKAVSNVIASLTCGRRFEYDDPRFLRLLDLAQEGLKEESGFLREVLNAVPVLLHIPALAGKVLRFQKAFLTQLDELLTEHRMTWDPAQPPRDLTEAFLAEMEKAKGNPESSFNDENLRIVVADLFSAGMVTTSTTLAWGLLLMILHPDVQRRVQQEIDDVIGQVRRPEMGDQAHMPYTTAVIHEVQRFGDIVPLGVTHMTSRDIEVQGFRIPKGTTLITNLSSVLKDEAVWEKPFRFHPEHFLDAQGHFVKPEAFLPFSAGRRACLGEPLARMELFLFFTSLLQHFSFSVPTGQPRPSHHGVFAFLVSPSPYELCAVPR
Nuclear receptor subfamily 1 group I member 2 (Homo sapiens), sequence (O75469 whole entry, looked up): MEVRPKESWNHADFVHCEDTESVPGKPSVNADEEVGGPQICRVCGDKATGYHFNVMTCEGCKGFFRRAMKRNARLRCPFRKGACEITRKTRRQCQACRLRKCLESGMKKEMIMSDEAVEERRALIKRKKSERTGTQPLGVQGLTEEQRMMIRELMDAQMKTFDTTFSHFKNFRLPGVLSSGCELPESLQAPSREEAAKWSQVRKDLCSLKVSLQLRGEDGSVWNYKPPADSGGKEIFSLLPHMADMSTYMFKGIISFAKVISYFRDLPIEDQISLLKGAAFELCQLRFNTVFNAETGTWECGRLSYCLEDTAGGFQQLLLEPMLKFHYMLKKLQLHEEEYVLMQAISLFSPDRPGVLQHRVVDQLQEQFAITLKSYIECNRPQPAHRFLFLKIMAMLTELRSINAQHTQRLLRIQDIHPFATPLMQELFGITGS
Cytochrome P450 1A2 (Homo sapiens), sequence (P05177 whole entry, looked up): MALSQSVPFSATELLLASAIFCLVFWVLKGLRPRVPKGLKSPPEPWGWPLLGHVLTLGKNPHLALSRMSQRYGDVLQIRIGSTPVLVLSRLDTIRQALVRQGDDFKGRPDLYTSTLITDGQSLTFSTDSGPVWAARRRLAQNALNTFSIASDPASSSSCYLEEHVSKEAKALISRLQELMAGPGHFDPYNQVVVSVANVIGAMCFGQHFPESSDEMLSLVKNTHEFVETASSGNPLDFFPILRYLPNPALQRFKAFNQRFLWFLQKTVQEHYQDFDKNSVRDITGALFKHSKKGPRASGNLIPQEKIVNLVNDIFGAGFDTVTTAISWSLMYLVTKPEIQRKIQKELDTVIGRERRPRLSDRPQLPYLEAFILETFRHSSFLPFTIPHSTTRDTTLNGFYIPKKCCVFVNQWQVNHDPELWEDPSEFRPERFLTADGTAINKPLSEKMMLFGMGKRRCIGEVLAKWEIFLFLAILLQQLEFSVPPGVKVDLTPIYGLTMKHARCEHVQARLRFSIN
Nuclear receptor subfamily 1 group I member 2 (Rattus norvegicus), sequence (Q9R1A7 whole entry, looked up): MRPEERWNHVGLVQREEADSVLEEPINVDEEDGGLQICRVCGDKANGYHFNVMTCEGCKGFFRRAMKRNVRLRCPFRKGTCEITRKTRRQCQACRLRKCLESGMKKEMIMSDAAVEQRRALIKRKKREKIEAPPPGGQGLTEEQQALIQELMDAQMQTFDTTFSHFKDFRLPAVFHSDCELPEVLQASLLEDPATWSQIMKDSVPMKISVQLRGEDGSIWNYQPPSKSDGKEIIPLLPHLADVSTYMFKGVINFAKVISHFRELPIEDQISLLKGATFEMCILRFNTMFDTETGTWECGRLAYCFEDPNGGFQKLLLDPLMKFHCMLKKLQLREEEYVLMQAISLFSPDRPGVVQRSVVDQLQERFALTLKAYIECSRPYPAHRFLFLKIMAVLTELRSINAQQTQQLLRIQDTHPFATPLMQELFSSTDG
Cytochrome P450 2C19 (Homo sapiens), sequence (P33261 whole entry, looked up): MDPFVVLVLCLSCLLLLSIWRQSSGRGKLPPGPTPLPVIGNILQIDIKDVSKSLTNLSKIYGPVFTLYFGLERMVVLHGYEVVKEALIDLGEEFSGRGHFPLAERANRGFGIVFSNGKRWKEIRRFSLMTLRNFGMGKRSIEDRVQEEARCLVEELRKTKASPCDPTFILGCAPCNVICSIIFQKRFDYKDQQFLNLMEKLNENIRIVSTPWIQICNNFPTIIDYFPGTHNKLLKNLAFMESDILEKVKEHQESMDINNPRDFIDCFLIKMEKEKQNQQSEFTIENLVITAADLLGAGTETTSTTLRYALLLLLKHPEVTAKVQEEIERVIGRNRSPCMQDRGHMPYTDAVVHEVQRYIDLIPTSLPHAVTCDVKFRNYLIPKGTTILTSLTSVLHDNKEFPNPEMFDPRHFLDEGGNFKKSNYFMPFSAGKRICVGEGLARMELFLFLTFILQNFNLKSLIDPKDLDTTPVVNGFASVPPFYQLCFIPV
Cytochrome P450 3A4 (Homo sapiens), sequence (P08684 whole entry, looked up): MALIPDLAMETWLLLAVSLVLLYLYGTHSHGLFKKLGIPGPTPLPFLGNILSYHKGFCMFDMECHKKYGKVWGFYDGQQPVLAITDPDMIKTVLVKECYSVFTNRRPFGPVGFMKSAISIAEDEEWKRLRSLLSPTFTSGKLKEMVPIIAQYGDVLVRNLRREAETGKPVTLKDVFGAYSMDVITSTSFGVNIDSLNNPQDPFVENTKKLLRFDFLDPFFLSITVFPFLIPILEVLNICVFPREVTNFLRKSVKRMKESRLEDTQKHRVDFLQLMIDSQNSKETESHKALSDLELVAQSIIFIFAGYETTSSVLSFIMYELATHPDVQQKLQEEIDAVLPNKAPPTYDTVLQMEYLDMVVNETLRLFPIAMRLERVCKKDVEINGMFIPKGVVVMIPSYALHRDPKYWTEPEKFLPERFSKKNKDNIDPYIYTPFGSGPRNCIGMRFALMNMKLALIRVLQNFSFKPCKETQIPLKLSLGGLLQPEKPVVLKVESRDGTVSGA
Cytochrome P450 2C9 (Homo sapiens), sequence (P11712 whole entry, looked up): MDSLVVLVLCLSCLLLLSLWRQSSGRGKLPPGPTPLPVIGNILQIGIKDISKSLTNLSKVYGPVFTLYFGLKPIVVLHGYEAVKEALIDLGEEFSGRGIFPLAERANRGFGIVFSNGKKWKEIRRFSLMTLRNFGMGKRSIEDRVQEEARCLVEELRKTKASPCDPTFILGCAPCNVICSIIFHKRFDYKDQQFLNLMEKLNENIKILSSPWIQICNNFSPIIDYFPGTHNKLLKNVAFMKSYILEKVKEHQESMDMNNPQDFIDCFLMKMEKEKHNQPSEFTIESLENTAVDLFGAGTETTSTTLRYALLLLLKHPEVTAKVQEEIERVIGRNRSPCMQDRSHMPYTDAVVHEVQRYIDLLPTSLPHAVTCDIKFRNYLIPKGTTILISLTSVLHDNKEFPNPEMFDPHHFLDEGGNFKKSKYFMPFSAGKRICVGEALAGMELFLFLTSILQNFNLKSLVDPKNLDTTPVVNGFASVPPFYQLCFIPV

Row | SMILES | Potency [1] | Potency [2] | Potency [3] | Potency [4] | max activation [5] | Potency [6] | Potency [7] | Potency [8] | Potency [9] | Potency [10] | Potency [11] | Potency [12] | Potency [13]
1 | CC(C(O)c1ccc(O)cc1)N1CCC(Cc2ccccc2)CC1 (stereo unspecified) | inactive | inactive | inactive | inactive | -2.92% (inactive) | inactive | inactive | inactive | 6.01 µM (active) | inactive | – | – | –
2 | O=C1CC2(CCCC2)CC(=O)N1CCCCN1CCN(c2ncccn2)CC1 | 54.5 µM (active) and inactive | inactive | inactive | – | – | – | – | – | – | – | – | – | –
3 | NNCCc1ccccc1 | inactive | inactive | inactive | 27.4 µM (active) and 26.6 µM (active) | – | 12.6 µM (active) | 25.3 µM (active) and 17.4 µM (active) | 11.3 µM (active) and 17.4 µM (active) | inactive | – | inactive | 2.25 µM (active) and 12.3 µM (active) | 6.35 µM (active) and 13.8 µM (active)
4 | CC(C)(C)NCC(O)c1cc(O)cc(O)c1 (stereo unspecified) | inactive | inactive | inactive | inactive | 3.93% (inactive) | inactive | – | inactive | inactive | inactive | inactive | 38.9 µM (active) | inactive
5 | NC(=Nc1ccccc1)Nc1ccccc1 | inactive | inactive | 20.5 µM (active) | 3.86 µM (active) and 11.9 µM (active) | -2.33% (inactive) | inactive | 89.4 µM (active) and inactive | 50.2 µM (active) and inactive | – | inactive | inactive | 212 nM (active) and 617 nM (active) | 39.9 µM (active) and inactive
6 | COc1cc(C(=S)N2CCOCC2)ccc1O | inactive | inactive | inactive | inactive | -1.33% (inactive) | inactive | inactive | inactive | inactive | inactive | inactive | inactive | –
7 | CC(=O)OCC1=C(C(=O)O)N2C(=O)[C@@H](NC(=O)Cc3cccs3)[C@H]2SC1 | inactive | inactive | inactive | inactive | -1.19% (inactive) | inactive | – | inactive | inactive | inactive | inactive | inactive | inactive
8 | CCC(C)(C)C(=O)O[C@H]1C[C@@H](C)C=C2C=C[C@H](C)[C@H](CC[C@@H]3C[C@@H](O)CC(=O)O3)[C@H]21 | inactive | inactive | – | – | – | – | – | – | – | – | – | – | –
9 | Cc1ccc(-c2cc(C(F)(F)F)nn2-c2ccc(S(N)(=O)=O)cc2)cc1 | 48.4 µM (active) and 61.1 µM (active) | inactive | 60.9 µM (active) and 61.1 µM (active) and inactive | 10.8 µM (active) and 5.45 µM (active) and 13.3 µM (active) | 0.916% (inactive) | – | – | inactive | – | – | 14.1 µM (active) | 998 nM (active) and 35.6 µM (active) and 15.5 µM (active) | 28.1 µM (active) and 50.2 µM (active)
10 | O=c1n(CC2CO2)c(=O)n(CC2CO2)c(=O)n1CC1CO1 (stereo unspecified) | 60.8 µM (active) and 48.6 µM (active) | inactive | 54.2 µM (active) and 48.6 µM (active) | 17.1 µM (active) and 13.7 µM (active) | -2.73% (inactive) | inactive | – | – | inactive | inactive | inactive | inactive | inactive
11 | CC(C)CCCCCCc1ccc(O)cc1 | 44 µM (active) and 61.1 µM (active) | 24.8 µM (active) | 55.4 µM (active) | 22.1 µM (active) and 9.69 µM (active) | -6.01% (inactive) | 28.2 µM (active) | 9.1 µM (active) and 12.6 µM (active) | 28.8 µM (active) | 39.6 µM (active) | 16.2 µM (active) | inactive | 40.6 µM (active) and inactive | 3.62 µM (active) and 4.48 µM (active)
12 | Oc1ccc(Cl)cc1Cc1cc(Cl)ccc1O | 44.1 µM (active) and 38.6 µM (active) and 29.8 µM (active) | inactive | 55.5 µM (active) | 22.1 µM (active) and 27.3 µM (active) | -2.03% (inactive) | inactive | 8.11 µM (active) and 5.64 µM (active) and 4.9 µM (active) | 36.2 µM (active) and 39.9 µM (active) and 15.5 µM (active) | inactive | – | – | – | 3.62 µM (active) and 2.83 µM (active) and 3.09 µM (active)
13 | NCCO | inactive | inactive | inactive | 27.3 µM (active) | – | – | inactive and 31.7 µM (active) | 9.47 µM (active) | inactive | inactive | – | inactive and 5.03 µM (active) | inactive and 11.2 µM (active)
14 | O=S(=O)(O)c1ccc2nc(-c3ccccc3)[nH]c2c1 | inactive | inactive | inactive | inactive | -3.42% (inactive) | inactive | 33.9 µM (active) and 19.5 µM (active) | 26.9 µM (active) and 19.5 µM (active) | inactive | – | inactive | 21.4 µM (active) and 13.8 µM (active) | 17 µM (active) and 9.77 µM (active)
15 | CC(C)CCOC(=O)c1ccc(N(C)C)cc1 | inactive | inactive | inactive | inactive | – | inactive | 8.71 µM (active) | 2.88 µM (active) | inactive | inactive | inactive | inactive | 4.9 µM (active)
